Source: PubChem
Spn MK inh = S. pneumoniae mevalonate kinase inhibition; purified MK, PK/LDH-coupled NADH absorbance 340 nm; inhibition, % at 10 µM; hit rate 0.48% among 65,000; AID 555;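 active means ranked among the strongest by inhibition in the single 10 µM screen, a fixed top-ranked set picked for dose follow-up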
Autofluor 339 = intrinsic fluorescence of library compounds, ex339/em460 – biochemical, MLSMR library, data from DPM-DC assay, artefact control, profiling panel; compound autofluorescence, ex339/em460 nm, NADH buffer; hits give high values; 1 = no-compound wells, NADH background; fluorescence fold increase at 10 µM; hit rate 5.5% among 65,000;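 active means at 10 µM, mean starting fluorescence two-fold or more over control wells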;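 further: signal is the first read of a kinetic run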
Spn PMK inh = inhibitors of Streptococcus pneumoniae phosphomevalonate kinase. purified PMK, PK/LDH-coupled NADH absorbance 340 nm. inhibition, % at 10 µM. hit rate 0.49% among 65,000;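 active means top-ranked compounds by inhibition in the single 10 µM screen, taking a fixed number of the strongest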
Abs 340nm = compound absorbs light at 340 nm. compound absorbance at 340 nm, fold over control. fold change at 10 µM. 65,000 tested, under 10 active. AID 708;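 active means at 10 µM dose, initial 340 nm absorbance at least 2 fold that of control wells; inactive means change under 2 fold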;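 further: initial absorbance extrapolated from kinetic A340 decline of NADH oxidation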
NADH enzymes = blocks coupling enzymes of NAD/NADH assays | IC50, µM (doses to about 10 µM) | coupled PK/LDH NADH assays, four targets | hit rate 0.02% among 65,000;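 active means single-dose screening hits from any of four coupled enzyme assays that gave an IC50 when retested across doses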;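 further: the DPM-DC format reads NADH fluorescence rather than 340 nm absorbance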
DPM-DC inhibit = blocks S. pneumoniae diphosphomevalonate decarboxylase; purified DPM-DC, PK/LDH coupled NADH fluorescence; calls only at 10 µM; hit rate 0.49% among 65,000;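 active means the 320 compounds with the highest percent inhibition in the single-dose primary screen, excluding strongly autofluorescent ones, cut at about 32% in these data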;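 further: kinetic rate of NADH fluorescence loss reporting ADP formed by the decarboxylase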
Large screens that a line does not name were inactive. Shown are actives, neighbours in structure and some others; about 6.8% of the full set was active somewhere.

CCNc1nc(NCc2ccccc2)nc(Oc2ccc(=O)[nH]n2)n1	Autofluor 339 2.6
CC1=C(C(=O)N2CCOCC2)C(c2ccsc2)C2=C(CCCC2=O)N1 (configuration not stated)	Autofluor 339 2.94 (not shown: DPM-DC inhibit)
Cc1ccc2nc(-c3ccc4c(c3)OCCO4)cc(C(=O)O)c2c1	none
COc1ccc2nc(NC(=O)c3ccc4ncsc4c3)sc2c1	Autofluor 339 2.19 (not shown: DPM-DC inhibit)
COCc1cc(C)c2c(N)c(C#N)sc2n1	Autofluor 339 2.44 (not shown: DPM-DC inhibit)
N#Cc1c(-c2cccs2)cc(-c2cccnc2)nc1N	Autofluor 339 3.8 (not shown: DPM-DC inhibit)
COC(=O)c1cc2c(ccn2-c2ccc(F)cc2)n1CC(=O)N1CCN(C(=O)c2ccco2)CC1	Autofluor 339 3.5 (not shown: DPM-DC inhibit)
CCOC(=O)c1c(NC(=O)c2csc(C)c2)sc(C(C)=O)c1C	none
O=C(NCc1ccc2c(c1)OCO2)c1cc2n(n1)C(C(F)(F)F)CC(c1ccc3c(c1)OCO3)N2 (configuration not stated)	Spn PMK inh 25.0
CCOc1ccc(C(=O)O)cc1OC	DPM-DC inhibit active
CCOC(=O)N1CCC(NC(=O)c2cc3c(-c4ccccc4F)nn(C)c3s2)CC1	Autofluor 339 2.01
Cc1c(-c2ccccc2)nc(N)c(C#N)c1-c1ccco1	Autofluor 339 2.6
Cc1ccc(CNc2ccc3c(c2)OCO3)c(C)c1	none
COC(=O)c1cc(NS(=O)(=O)c2ccc(OC)c(OC)c2)ccc1Cl	none
CCOC(=O)c1cc2c(=O)n3ccccc3nc2n(Cc2ccc(Cl)cc2)c1=N	Autofluor 339 2.26
CN(C(=O)c1cc2nc(-c3ccco3)cc(C(F)(F)F)n2n1)C1CCCCC1	Autofluor 339 2.2 (not shown: DPM-DC inhibit)
COc1ccc(S(=O)(=O)Nc2ccc3oc(C)c(C(=O)O)c3c2)cc1	none
COc1ccc(N2CCN(CC(=O)N3CCC(C)CC3)CC2)cc1	none
CCCCn1c(NC(=O)c2ccccc2)c(C#N)c2nc3ccccc3nc21	Autofluor 339 3.8 (not shown: DPM-DC inhibit)
Brc1ccc(-c2nc(-c3ccccn3)no2)o1	none
CCOc1ccc(N(CC(=O)NC2CCCC(C)C2C)S(=O)(=O)c2c(C)noc2C)cc1 (configuration not stated)	DPM-DC inhibit active
COc1ccc(C)cc1NCc1cccc(OC)c1OC	Spn MK inh 47.0
CC(C)Cn1c(=O)c2c(c3ccccc31)OC(C)C(=O)N2 (configuration not stated)	none
CC1CCN(C(=O)CSc2nc3ccccc3[nH]2)CC1	Spn PMK inh 32.0
COc1cccc(OCC(=O)Nc2c(C(=O)Nc3ccc(OC)cc3OC)oc3ccccc23)c1	Autofluor 339 5 (not shown: DPM-DC inhibit)
COCCn1nnnc1C(c1cc2ccc(C)cc2[nH]c1=O)N(Cc1ccco1)Cc1cccs1 (configuration not stated)	none (no result: Spn MK inh)
CCc1ccc2[nH]c(=O)c(CN(Cc3ccc4c(c3)OCO4)C(=O)c3ccco3)cc2c1	none
COc1cc(CN2CCN(c3cccc(C)c3C)CC2)cc(OC)c1O	Spn MK inh 51.0
CCOC(=O)c1c(NC(=O)c2nn(CC)cc2Br)sc2c1CCCCC2	Autofluor 339 3.58 (not shown: DPM-DC inhibit)
COc1ccc(C2C=C(c3ccccc3)Nc3nc(CCCO)nn32)cc1 (configuration not stated)	Autofluor 339 4.9 (not shown: DPM-DC inhibit)
Cc1cc(OCc2nn[nH]n2)c2c(C)c(Cc3ccccc3)c(=O)oc2c1	Autofluor 339 3.86 (not shown: DPM-DC inhibit)
CS(=O)(=O)N1CCCC(C(=O)NCc2ccccn2)C1 (configuration not stated)	Spn PMK inh 29.0
Cc1cc(C)nc(-n2c(Nc3ccccc3)cc(=O)c3c(C)n(-c4ccccc4)c(=O)nc32)n1	none
COCCNC(=O)c1c(N)sc2c1CCCC2	Autofluor 339 2.1
CNC(=O)NC(=O)CSc1ccc(NC(C)=O)cc1	none
COc1ccc(-c2cn3cccnc3n2)cc1NC(=O)C1CC1	Autofluor 339 3.2
CCCC(C)C(=O)Nc1nnc(C)s1 (configuration not stated)	none
